# Results reported in PubChem BioAssay (NCATS).
# Records with an inconclusive call do not appear. A call without a number means that no potency is given here. Calls of active or inactive are those of the source. The call rests on the fitted dose curve; in most records, active means well fitted inhibition curve with a large enough effect; inconclusive means small, poorly fitted or top-dose-only effect; inactive means flat fitted curve, though single readings scatter.
# Assay: P-glycoprotein substrates identified in KB-8-5-11 adenocarcinoma cell line, qHTS therapeutic library screen (AID 1346987); further: nearly all actives have a fitted effect of over 65% in size
# Conditions: KB-8-5-11 (P-gp overexpressing) viability, CellTiter-Glo, 72 h; series mostly up to 44.5 µM
# Method in brief: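 Compounds are pinned in dose-response onto KB-8-5-11 cells (500 cells/well, colchicine-free medium) and left 72 h at 37 degree C. CellTiter-Glo luminescence then yields AC50 values.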
Compound,Potency,outcome
CCOC(=O)N1CCC(NCCNC(=O)c2ccccc2C)CC1,inactive,
CC1(C)CCC(C)(C)c2cc3c(cc21)Sc1ccccc1N=C3c1ccc(C(=O)O)cc1,inactive,
CC(=O)c1c(C)cc(O[C@@H]2O[C@H](CO)[C@@H](O)[C@H](O)[C@H]2O)cc1O,inactive,
COc1cc(/C=C/CO)ccc1O[C@@H]1O[C@H](CO)[C@@H](O)[C@H](O)[C@H]1O,inactive,
CC1(C)CCCC2(C)C3=C(C(=O)OC3O)C(O)CC12 (stereo not given),inactive,
C=CCc1ccc(O[C@@H]2O[C@H](CO[C@@H]3O[C@@H](C)[C@H](O)[C@@H](O)[C@H]3O)[C@@H](O)[C@H](O)[C@H]2O)cc1,inactive,
O=C(/C=C/c1ccc(O)cc1)OC[C@]12O[C@H]1[C@@H](O)[C@@H]1C=CO[C@@H](O[C@@H]3O[C@H](CO)[C@@H](O)[C@H](O)[C@H]3O)[C@@H]12,inactive,
C=C(C)C(=O)O[C@H]1C[C@@](C)(OC(C)=O)[C@@]2(O)CC[C@@](C)(O)[C@H](OC(C)=O)[C@@]23OC(=O)C(COC)=C13,inactive,
CCNC(=O)[C@H]1O[C@H](n2cnc3c(NCC(c4ccccc4)c4ccccc4)nc(C(=O)NCCNC(=O)NC4CCN(c5ccccn5)CC4)nc32)[C@H](O)[C@@H]1O,inactive,
CC(=O)N[C@H]1[C@H](O[C@H]2CC[C@@]3(C)C(CC[C@]4(C)C3CC=C3C5CC(C)(C)CC[C@]5(C(=O)O)[C@H](O[C@@H]5O[C@H](CO)[C@@H](O)[C@H](O)[C@H]5O)C[C@]34C)C2(C)C)O[C@H](CO[C@@H]2OC[C@H](O)[C@H](O)[C@H]2O[C@@H]2OC[C@@H](O)[C@H](O)[C@H]2O)[C@@H](O)[C@@H]1O (stereo not given in full),,inactive [at 9.29 µM]
